Test results reported in PubChem BioAssay AID720582 (The Scripps Research Institute Molecular Screening Center, 2013).
Hit rate of the full screen: of about 370,000 compounds, about 2,300 (0.62%) were called active.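 Rule for the calls: active = inhibition above a per-campaign cutoff equal to the mean of compounds falling between control-based bounds plus 3 SD (cut at about 20% in these data); inactive = the rest.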 Many of the other results were omitted from the sample, so actives are more common in it than they were.

Biological target: Disintegrin and metalloproteinase domain-containing protein 10 (Homo sapiens) (UniProt O14672)
Assay: human ADAM10 inhibitors, primary screen, biochemical, QFRET, HTS (AID 720582);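 note: 0% = DMSO wells while the 100% control is not disclosed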
Settings: recombinant ADAM10, EDANS/DABCYL FRET peptide cleavage, 3 h; at 7 µM; active compounds read high

Sequence of Disintegrin and metalloproteinase domain-containing protein 10 (Homo sapiens) (O14672 214-748 limits assumed): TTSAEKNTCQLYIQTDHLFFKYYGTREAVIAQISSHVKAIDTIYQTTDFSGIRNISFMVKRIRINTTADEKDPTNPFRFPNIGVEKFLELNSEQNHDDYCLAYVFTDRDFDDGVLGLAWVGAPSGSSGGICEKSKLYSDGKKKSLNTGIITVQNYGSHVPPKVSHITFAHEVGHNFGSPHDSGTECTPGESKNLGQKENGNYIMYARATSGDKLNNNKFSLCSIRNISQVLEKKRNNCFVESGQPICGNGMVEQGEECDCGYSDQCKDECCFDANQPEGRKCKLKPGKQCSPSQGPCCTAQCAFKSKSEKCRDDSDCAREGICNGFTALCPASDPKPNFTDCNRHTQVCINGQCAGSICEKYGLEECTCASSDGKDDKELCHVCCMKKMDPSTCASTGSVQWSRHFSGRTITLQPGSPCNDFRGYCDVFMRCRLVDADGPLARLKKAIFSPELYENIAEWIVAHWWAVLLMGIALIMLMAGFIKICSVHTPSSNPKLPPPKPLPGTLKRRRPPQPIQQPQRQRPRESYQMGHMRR

SMILES	inhibition
CCOc1cc(NC(=O)CCl)c(OCC)cc1NC(C)=O	-2.95% (inactive)
CCCCN1CCN(C(=O)c2ccc3c(c2)NC(=O)C(C)(C)O3)CC1	2.07% (inactive)
CC(NCc1ccco1)C(=O)N1CCCCC1 (configuration not stated)	-0.25% (inactive)
O=C(CCNC(=O)c1ccc([N+](=O)[O-])cc1)Nc1ccccc1N1CCOCC1	1.54% (inactive)
C=C1C(C(C)C)N(C)C2=NC(c3ccccc3)CC(=O)N12 (configuration not stated)	-17.1% (inactive)
CCc1ccc2c(c1)NC(=O)C2(C)Cc1ccc(OC(F)(F)F)cc1 (configuration not stated)	14.9% (inactive)
Cc1cc(C)cc(NC(=O)CSc2ccccc2)c1	7.73% (inactive)
Cc1ccc(N(NC(=O)C(C)(C)O)C(=O)c2ccccc2)cc1C	87.5% (active)
O=C(NN1C(=O)C2C3C=CC(C4CC34)C2C1=O)c1ccc(Cl)cc1 (configuration not stated)	-2.31% (inactive)
Cc1ccc(NC(=O)Nc2cc(C)nn2-c2ccccc2)cc1	-2.62% (inactive)
CC(C)(C)c1ccc(C(=O)Nc2cc(Cl)c(Br)cc2C(=O)O)cc1	19.8% (active)
O=C(NCCc1c[nH]c2ccccc12)OCc1cn(-c2c(F)cccc2F)nn1	2.44% (inactive)
CC(CCN1CCC(C(O)(c2ccccc2)c2ccccc2)CC1)Oc1ccc([N+](=O)[O-])cc1Cl (configuration not stated)	14.3% (inactive)
C=CC[C@@H](CC(=O)N[C@H](CO)Cc1ccccc1)C(=O)N[C@@H](COC(=O)[C@@H](CC=C)Cc1ccc(F)cc1)Cc1c[nH]c2ccccc12	0.04% (inactive)
COC(=O)C1NN=C(C(=O)c2ccc(Br)cc2)C1c1cccc(Br)c1 (configuration not stated)	20% (active)
Cc1cccc([C@@H]2[C@@H]3C(=O)N(Cc4ccccc4)C(=O)[C@@H]3[C@]3(Cc4ccc(Cl)cc4)C(=O)N(c4cccc(Cl)c4)C(=O)N23)c1	-4.37% (inactive)
CCOC(=O)[C@@H]1[C@H]2COc3ccc(Br)cc3[C@H]2N2C(=O)N(c3ccc(C)cc3)C(=O)[C@@]12C	1.71% (inactive)
O=C(CSc1nc2c(c(=O)[nH]1)CCCC2)N1CCCCC1	3.78% (inactive)
COc1ccc(N2C(=O)C(CC(=O)Nc3ccccc3)N(Cc3ccc(OC)c(OC)c3)C2=O)cc1 (configuration not stated)	0.53% (inactive)
Cc1cccc(NC(=O)C[C@H]2CC[C@H]3[C@@H](COc4ccc(NC(=O)Nc5ccccc5)cc4C(=O)N3C)O2)c1	5.56% (inactive)
O=C(NNC(=O)c1cccc(S(=O)(=O)Nc2ccc(Cl)cc2)c1)c1ccc(=O)[nH]c1	2.04% (inactive)
O=C1CCC2(CCC(c3ccc(Cl)cc3)CC2)N1CCO (configuration not stated)	-9.03% (inactive)
CCCOc1ccc(Oc2c(Cl)cnn(Cc3cccc4ccccc34)c2=O)cc1	-13% (inactive)
COc1ccc(NS(=O)(=O)c2ccc(C)c(C(=O)NNC(=O)c3csc(N4CCOCC4)n3)c2)cc1	26% (active)
CC1CCN(c2ccc(C(=O)O)cc2NS(=O)(=O)c2ccc(Br)s2)CC1	-0.83% (inactive)
Cc1cc(C)cc(NC(=O)CSCc2cnn(-c3ccccc3)c2-n2cccc2)c1	20.7% (active)

SMILES	inhibition
CCCn1nnnc1NCc1ccc(OC)cc1	0.98% (inactive)
CC(=O)Nc1ccc(C(=O)Nc2cccc(S(=O)(=O)NC3=NCCC3)c2)cc1	-1.25% (inactive)
CCN(CC)c1ccc(/C=N/NC(=O)CNC(=O)c2cccs2)cc1	-246% (inactive)
CCN(C(=O)[C@@H](C1CC1)[C@@H](O)c1ccc2ccccc2c1)c1ccccc1	7.43% (inactive)
CCOc1ccc(N(CC(=O)Nc2c(C)n(C)n(-c3ccccc3)c2=O)S(=O)(=O)c2ccc(Cl)s2)cc1	7.29% (inactive)
CC(=O)OC12CCCN(C1)/C(=C/c1ccncc1)C2 (configuration not stated)	-16.8% (inactive)
COc1ccc(OCCn2ccnc2C)cc1	3.1% (inactive)
O=C1CCC(C(=O)OCC(=O)Nc2ccc(OC(F)F)cc2)=NN1	5.49% (inactive)
COc1ccc(OCCCn2cccc2/C=C2/C(=N)N3OC(C)=CC3=NC2=O)cc1	24.4% (active)
COc1ccc(Cl)cc1NC(=O)CN(C)C(=O)CCCc1c[nH]c2ccccc12	56.1% (active)
CCCC1CCC2(CCCN2CCOC(=O)NCc2ccccc2)CC1 (configuration not stated)	-8.67% (inactive)
Cc1ccc(CSc2nnc(SCC(=O)NN=Cc3cc(Br)ccc3F)s2)cc1	-6.1% (inactive)
Cc1ccc(/C=N/NC(=O)CSc2nc3ccccc3o2)cc1	22.1% (active)
CCC(=O)Nc1ccc2c(c1)C(=O)N(C)[C@H]1CC[C@H](CC(=O)NCCOC)O[C@@H]1CO2	2.62% (inactive)
COc1ccc([C@@H]2[C@@H]3C(=O)N(C(C)(C)C)C(=O)[C@@H]3[C@]3(Cc4ccccc4)C(=O)N(c4cccc(Br)c4)C(=O)N23)cc1	33.4% (active)
COc1ccc(N2CCN(CCNS(=O)(=O)c3ccc([N+](=O)[O-])cc3)CC2)cc1	5.38% (inactive)
COC(CNC(=O)[C@H](Cc1ccccc1)NC1(C(=O)NC2CCCCC2)CCCCC1)OC	4.93% (inactive)
O=C(CSc1nc2ccccc2nc1N1CCCCC1)N1CCN(S(=O)(=O)c2cccc([N+](=O)[O-])c2)CC1	-10.6% (inactive)
N#Cc1nc(COc2ccc(-c3ccccc3)cc2)oc1NCc1cccnc1	23.1% (active)
CC(=O)C1(C(=O)Nc2nccs2)CC(c2ccccc2C(F)(F)F)=NO1 (configuration not stated)	-3.94% (inactive)
CCOc1ccc(Br)cc1S(=O)(=O)Nc1ccc(C(=O)OC(C)C(=O)N(C)c2ccccc2)cc1 (configuration not stated)	22.5% (active)
CCCNC(=O)C1CC(=O)N(c2ccc(OCc3ccccc3)cc2)C1 (configuration not stated)	-1.57% (inactive)
C=CCC[C@H](Cc1ccc(F)cc1)C(=O)OC[C@H](C)NC(=O)[C@H](CC=C)CC(=O)N(CCO)Cc1ccccc1	7.82% (inactive)
O=C(Nc1cc(F)cc(F)c1)OC1CCC12CCC(c1ccccc1)CC2 (configuration not stated)	7.13% (inactive)
COC(=O)C1CN(Cc2cn(Cc3ccc(F)cc3)nn2)CCS(=O)(=O)N1Cc1ccc(Cl)cc1 (configuration not stated)	2.41% (inactive)
CNC(=S)N/N=C/c1ccc(OCc2ccccc2)c(Br)c1	-17% (inactive)
